CYP2C9 inhib: blocks human cytochrome P450 2C9. 96,000 compounds, 20% hits. CYP2C9 Supersomes, luciferin-H conversion, luminescence. inhibition, % at 5 µM. P11712;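 active means blocking of liver enzyme CYP2C9 beyond about 50% at 5 µM, limit read from the data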
D1 mod: allosterically modulates the human D1 dopamine receptor | HEK293 D1, CRE-luciferase, dopamine EC30 potentiation; actives deviate in either direction | 58,000 compounds, 5.9% hits | AID 641 | P21728 | B-score at 10 µM;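 active means luminescence count or its row- and column-corrected plate score outside the 99.7% band of the plate's sample wells, on either side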
hDAT+cocaine: modulates human dopamine transporter uptake under cocaine; B-score at 10 µM; AID 449768; 110,000 compounds, 1.3% hits; LLC-PK1 hDAT cells, [14C]-dopamine uptake with cocaine IC80; actives deviate in either direction; Q01959;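 active means Z score or B-score, a plate-position-corrected score, falls beyond the plate's 99.7% confidence bounds, in either direction; inactive means both scores lie inside the 99.7% bounds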;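 further: scored against the spread of the other compound wells on the same plate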
CYP2C19 inhib: inhibitors of human CYP2C19; inhibition, % at 5 µM; 96,000 compounds, 21% hits; P33261; CYP2C19 Supersomes, luciferin-H EGE luminescence, 30 min;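 active means CYP2C19 inhibition above a set limit at 5 µM in the primary screen, cut at about 50% in these data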;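 further: plate controls were negative control wells for no effect and 2.5 mM tranylcypromine positive control for full effect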
Target sequence (P33261 whole entry, looked up): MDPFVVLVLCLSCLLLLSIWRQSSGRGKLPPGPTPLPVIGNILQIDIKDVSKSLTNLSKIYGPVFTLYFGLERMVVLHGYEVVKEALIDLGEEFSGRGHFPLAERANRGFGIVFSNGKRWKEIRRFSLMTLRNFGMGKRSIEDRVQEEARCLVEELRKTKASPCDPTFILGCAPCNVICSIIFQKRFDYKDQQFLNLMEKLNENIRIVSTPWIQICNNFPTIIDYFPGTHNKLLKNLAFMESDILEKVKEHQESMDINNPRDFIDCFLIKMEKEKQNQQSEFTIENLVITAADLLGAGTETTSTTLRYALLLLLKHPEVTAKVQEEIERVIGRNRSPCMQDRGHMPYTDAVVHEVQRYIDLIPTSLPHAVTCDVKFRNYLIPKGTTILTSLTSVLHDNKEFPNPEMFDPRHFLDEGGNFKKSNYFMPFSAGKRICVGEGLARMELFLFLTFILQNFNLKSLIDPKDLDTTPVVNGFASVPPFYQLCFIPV
CYP2C9 activ: increases human cytochrome P450 2C9 activity; recombinant CYP2C9, luciferin-H conversion, luminescence; active compounds read high; factor 1 = untreated enzyme, 0 = blocked; activation factor at 5 µM; 96,000 compounds, 1.4% hits; AID 1024;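 active means activation factor of 2 or more for CYP2C9 at a 5 µM dose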;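 further: 0 = sulfaphenazole-blocked wells and 1 = vehicle-only wells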
CYP2C19 activ: activators of human cytochrome P450 2C19; P33261; recombinant CYP2C19, luciferin-H EGE luminescence; active compounds read high; 0 = fully inhibited enzyme, 1 = untreated enzyme; activation factor at 5 µM; 96,000 tested, under 10 active;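 active means activation factor of at least 2 at 5 µM in the primary screen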;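 further: 0 = wells with 2.5 mM tranylcypromine and 1 = vehicle-only wells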
Starred values were filed as active, the others as inactive; . = no result shown. Only some compounds are listed: those with a hit (about 28% of all), similar ones and a draw of the others.

SMILES	CYP2C9 inhib	D1 mod	hDAT+cocaine	CYP2C19 inhib	CYP2C9 activ	CYP2C19 activ
O=C(OCC(=O)N(C1CCCCC1)C1CCCCC1)c1cnccn1	-6	0.24	0.54	54*	1.1	0.5
CC(=O)Nc1nc(C)nc(C)c1C(C)=O	-1	.	-0.14	1	1	1
Cc1c(C(=O)N2CCCCC2)sc(NC(=O)C(C)C)c1C#N	68*	1.1	1.3	62*	0.3	0.4
Cc1cccc(C)c1NC(=O)c1ccc(-n2cnnn2)cc1	10	-0.96	-0.41	34	0.9	0.7
COc1ccc(CNC(=O)c2ccc(=O)oc2)cc1OC	23	0.0028	0.046	39	0.8	0.6
CCCN[C@H]1CCc2nc(N)sc2C1	.	.	-0.74	.	.	.
c1ccc(-c2nnc(-c3c[nH]c4ccccc34)nc2-c2ccccc2)cc1	99*	.	1.6	10	0	0.9
CCOC(=O)c1cc(-c2ccccc2)n(CC(=O)O)c1C	72*	0.12	-0.29	5	0.3	0.9
O=C(c1cc2cc(Br)ccc2oc1=O)N1CCN(c2ccccn2)CC1	9	.	1.2	9	0.9	0.9
Cc1cc(C(=O)CN2C(=O)c3cccc(N)c3C2=O)c(C)n1Cc1cccs1	-138	.	-1.5	91*	2.4*	0.1
Cc1ccc(/C=C/C(=O)c2cc(Br)ccc2OC(=O)c2ccco2)cc1	76*	.	0.81	83*	0.2	0.2
N#Cc1nc(-c2ccccc2F)oc1NCCc1ccccn1	21	.	-0.53	20	0.8	0.8
c1cc2c(cc1CN1CCOCC1)OCO2	6	.	-1.2	30	0.9	0.7
NC(=O)CC(NC(=O)c1ccc(Br)cc1)c1ccc(N2CCC(Br)CC2)c([N+](=O)[O-])c1 (stereo not drawn)	.	.	-0.21	.	.	.
COCCNC(=O)CNC(=O)c1nn(-c2ccc(OC)c(Cl)c2)c(=O)c2ccccc12	40	.	-6.8*	21	0.6	0.8
CCC1=C(OC(=O)N(CC)CC)N2C(=O)OC(=NCC(=O)OC)[C@]2(C)[C@H]2C1=CC[C@H]1C(=O)NC(=O)[C@H]12	.	.	-0.33	.	.	.
O=C(CCCN1C(=O)c2cccnc2C1=O)N1CC(=O)N(CCc2ccccc2)C(=O)C1	13	0.51	0.015	24	0.9	0.8
O=C(CNC(=O)C1CCCCC1)NC1=NCCS1	10	0.32	-0.044	15	0.9	0.8
COc1ccc2c(c1)CCc1c(C(=O)NCCN3CCOCC3)noc1-2	2	-0.31	0.08	4	1	1
O=S(=O)(NCCc1ccccc1)c1cccc2nsnc12	59*	.	-0.084	99*	0.4	0
CS(=O)(=O)N1CCC(C(=O)NCc2ccco2)CC1	-20	0.4	0.2	-19	1.2	1.2
O=C(CSc1nnc(CNc2ccccc2)o1)N1CCCc2ccccc21	25	0.51	.	26	0.7	0.7
CC(C)(C)NC(=O)CSc1nnc(-c2ccncc2)n1Cc1ccccc1	50*	-0.046	0.57	80*	0.5	0.2
COC(=O)CCCC(=O)N1CCOCCN(C(=O)CCCC(=O)OC)CCOCC1	-15	-0.035	-0.19	-15	1.1	1.2
CCC1(C)Cc2c(sc3nc(SC)n(Cc4ccccc4)c(=O)c23)CO1 (stereo not drawn)	90*	.	-0.67	35	0.1	0.7
O=C(O)CCc1ccc(-c2ccccc2)n1CC1CCCO1 (stereo not drawn)	3	-0.23	0.35	64*	1	0.4
Cc1cc(OCC(=O)NCCN2CCOCC2)cc(C)c1Br	-107	0.029	0.026	99*	2.1*	0
CCOc1ncccc1C(=O)OCC(=O)c1cc(C)n(Cc2ccco2)c1C	-127	-0.37	-1	80*	2.3*	0.2
O=C(C1CC1)N1CCN=C1SCc1ccccc1Cl	27	0.58	-0.017	98*	0.7	0
CCOC(=O)C1=C(C)OC(N)=C(C#N)C1c1ccc(C)o1 (stereo not drawn)	58*	.	0.002	98*	0.4	0

Screening data deposited in PubChem by several laboratories.
